# Data as given in PubChem BioAssay AID686978 (National Center for Advancing Translational Sciences (NCATS), 2013).
# Among all 420,000 compounds or so, about 64,000 (15%) were called active. Another 27% or so got no clear call; they are omitted. The call rests on the fitted dose curve; in most records, active means well fitted inhibition curve with a large enough effect; inconclusive means small, poorly fitted or top-dose-only effect; inactive means flat fitted curve, though single readings scatter. A selection follows. Where a call stands in place of a potency, no number is given.
# Assay: qHTS for Inhibitors of human tyrosyl-DNA phosphodiesterase 1 (TDP1): qHTS in cells in absence of CPT; further: nearly all actives have a fitted effect of over 55% in size
# Conditions: DT40 Tdp1-/- hTDP1 cells, no CPT, ATP luminescence, 48 h; activity change, negative = growth inhibition: at 46.2 µM (top of the series)
# Outline: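 Chicken DT40 Tdp1-/- cells complemented with human TDP1, screened without camptothecin (DMSO vehicle only), 400 cells/well. Compounds pin-transferred, cells incubated at 37 °C for at least 48 hr. Growth read as ATP-dependent luminescence (CellTiter-Glo, 30 min at RT).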
# Potency means the concentration at half of the fitted maximal effect.
row,SMILES,Potency
1,C/C(O)=C\c1nc(=O)c2c(C)cc(C)nc2n1-c1ccccc1,inactive
2,COc1ccc2nc(N3CCCC(O)C3)c(C#N)cc2c1 (centres undefined),inactive
3,COc1cc(C2NC(=O)NC(c3ccccc3)=C2C(C)=O)c(Br)cc1OCC(N)=O (centres undefined),inactive
4,CCc1ccc(CN2C(=O)c3ccccc3C2C(=O)NCC2CCCO2)cc1 (centres undefined),inactive
5,COCCNC(=O)CN(Cc1ccco1)C(=O)CCC(=O)Nc1nccs1,inactive
6,Cc1nc(N2CCOCC2)nc2c1CCCC2,inactive
7,O=C(c1cc(S(=O)(=O)N2CCOCC2)ccc1Cl)N1CCOCC1,inactive
8,COc1cccc(N2C(=O)CC(N3CCc4ccccc4C3)C2=O)c1 (centres undefined),inactive
9,CCN(CC)Cc1csc2ccc(Br)cc12,inactive
10,COc1ccccc1CNC(=O)CCCNS(=O)(=O)c1cccc2nsnc12,inactive
11,CC(C)(C)c1ccc(C(=O)Nc2ccc3c(c2)CCCN3C(=O)c2cccs2)cc1,5.8 µM (active)
12,O=c1onc(-c2c(F)cccc2F)n1-c1ccccc1Cl,inactive
13,CSCCC(NC(=O)COc1ccccc1)C(=O)OCCOc1ccc(Br)cc1 (centres undefined),inactive
14,CCN1CCN(c2nc(Nc3cc(OC)ccc3OC)nc(Nc3cc(OC)ccc3OC)n2)CC1,23.1 µM (active)
15,Cc1nn(-c2ccc(F)cc2)c(Cl)c1/C=C(/CCC(=O)O)c1nc2ccccc2s1,inactive
16,CCOC(=O)N1CCN(C(=O)CSc2nnc(-c3c[nH]c4ccccc34)n2CCOC)CC1,20.6 µM (active)
17,CCCCN(C)CCNC(=O)C1CCCN(S(=O)(=O)c2cccc3nsnc23)C1 (centres undefined),inactive
18,CN1CCN(CCNC(=O)Nc2ccc([N+](=O)[O-])cc2)CC1,inactive
19,C[C@@H](O)c1nc2ccccc2n1N,inactive
20,O=C(O)CN(Cc1ccco1)S(=O)(=O)c1ccc(F)cc1,inactive
21,CCc1nc(Nc2ccc(NC(C)=O)cc2)c2oc3ccccc3c2n1,inactive
22,Cc1cc(C)cc(NC(=O)N2CCCCCCC2)c1,inactive

row,SMILES,Potency
1,O=C(Cc1ccc(NC(=O)C2CCCN(C(=O)CCc3ccccc3)C2)cc1)Nc1ccc(C(=O)N2CCOCC2)cc1 (centres undefined),18.4 µM (active)
2,COc1cc(=O)n2c(c1C(=O)N(C)Cc1nonc1C)CCN(C(=O)c1ccc(C)cc1C)CC2,inactive
3,Cc1cc(OC(C)C(=O)NC2CC(C)(C)NC(C)(C)C2)c2c(C)cc(=O)oc2c1 (centres undefined),inactive
4,OCCC1CN(Cc2cnc(-c3ccccc3)s2)CCN1CCc1ccccc1 (centres undefined),8.2 µM (active)
5,CSCCC(NC(=O)c1ccc(=O)n(C)n1)c1nc2ccccc2[nH]1 (centres undefined),inactive
6,CCCCn1c(N)c(N(CC(C)C)C(=O)C2CSC3(C)CCC(=O)N23)c(=O)[nH]c1=O (centres undefined),inactive
7,Cc1sc2ncnc(N3CCC(C(=O)Nc4nc5ccc(Cl)cc5s4)CC3)c2c1C,7.31 µM (active)
8,Cc1ccc(OCCOc2cccc(/C=N/NC(N)=O)c2)cc1,inactive
9,O=C(O)c1cc(Cl)c(Cl)cc1C(=O)Nc1cccc2ncccc12,inactive
10,O=c1c2ccccc2c(-c2ccccc2)nn1-c1ccccn1,inactive
11,CN1C(C)(C)CC(NC(=O)CCC(=O)NC2CC(C)(C)N(C)C(C)(C)C2)CC1(C)C,inactive
12,COc1cc(C2C3=C(CCCC3=O)OC3=C2C(=O)CCC3)ccc1OCC(=O)Nc1ccccc1,inactive
13,Cc1ccc(C(=O)OCC(=O)Nc2ccc(Cl)cn2)cc1S(=O)(=O)N1CCOCC1,inactive
14,CCC(Oc1ccccc1C)C(=O)Nc1ccc(S(=O)(=O)Nc2cc(C)on2)cc1 (centres undefined),inactive
15,Cc1nc(CNS(=O)(=O)c2cccnc2)cs1,inactive
16,Cc1ccc(C)c(C(=O)N2CCC(n3nccc3NC(=O)C3CC3)CC2)c1,inactive
17,CCCc1nnc(NC(=O)CCC(=O)NC2CC2)s1,inactive
18,CCCC[C@H]1COCCS(=O)(=O)N1Cc1cccc(Cl)c1,inactive
19,COCc1c(C(=O)OCc2c(C)noc2C)oc2ccccc12,inactive
20,COc1ccc(C(C)=O)cc1CN1C(=O)NC2(CCCCC2C)C1=O (centres undefined),inactive
21,CCN1CC(CN(C)Cc2nc(-c3ccc(Cl)cc3)no2)CC1=O (centres undefined),16.4 µM (active)
22,O=C(O)CCn1c(Cc2ccccc2)nc2ccccc21,inactive

row,SMILES,Potency
1,Cc1cccc(C(=O)Nc2nnc(S(=O)(=O)N3CCCCCC3)s2)c1,inactive
2,COc1ccccc1CN1CC(C(=O)NCCc2cn[nH]c2)CCC1=O (centres undefined),inactive
3,CNc1cncc(-c2ccc(NS(C)(=O)=O)cc2)n1,4.11 µM (active)
4,Cc1ccc(S(=O)(=O)NN=C2CC(C)(C)CC(=O)C2(C)C)cc1,inactive
5,COc1ccc2occ(C(=O)c3ccc(N=C(C)N(C)C)cc3)c2c1,23.1 µM (active)
6,CN(C(=O)c1ccc2c(c1)N(Cc1cccc(Cl)c1)C(=O)c1ccccc1S2=O)C1CCCCC1 (centres undefined),23.1 µM (active)
7,CC1(Cc2cccc(C#N)c2)C(=O)Nc2ccc(-c3cccc(C(F)(F)F)c3)cc21 (centres undefined),20.6 µM (active)
8,N#Cc1ccccc1NC(=O)c1cccc(COc2ccc(Cl)cc2Cl)c1,inactive
9,CCOc1ccc(S(=O)(=O)N/N=C(\C)c2ccc(Cl)c(Cl)c2Cl)cc1,inactive
10,Cn1c(-c2ccc(C(=O)c3ccccc3)s2)nc2ccccc21,inactive
11,COc1ccc(C)cc1N(C)C(=O)c1c(C)oc2ncnc(N3CCOCC3)c12,inactive
12,CCOc1ccccc1NC(=S)C(=C([O-])c1ccc2c(c1)OCCO2)[n+]1ccc(CC)cc1,18.4 µM (active)
13,Clc1ccc(C(Cn2ccnc2)OCc2ccsc2Cl)c(Cl)c1 (centres undefined),16.8 µM (active)
14,O=C(NN1CCOCC1)c1cccc(F)c1,inactive
15,O=Cc1cn(CCOc2ccc(F)cc2)c2ccccc12,11.6 µM (active)
16,C[C@@H]1C(c2ccc(F)cc2)=NN(c2ccc(Br)cc2)[C@H]1C(=O)N1CCOC1=O,20.6 µM (active)
17,O=C(CSc1ccc(-c2cccs2)nn1)Nc1ccccc1F,inactive
18,CC(NC(=O)Nc1ccc2c(c1)OCO2)c1ccncc1 (centres undefined),inactive
19,O=C(CSc1nnc(-c2ccco2)n1-c1ccccc1)NCCc1ccccc1,inactive
20,CCCCn1c(SCC(=O)N2CCC(C(=O)OCC)CC2)nc2cc(S(N)(=O)=O)ccc21,inactive
21,CCNC(=O)C1(C)CCCN1C(=O)c1ccc(N(C)C)cc1 (centres undefined),inactive
22,c1ccc(Cn2nnc3c(N4CCCCC4)ncnc32)cc1,8.91 µM (active)

row,SMILES,Potency
1,CN[C@@H]1[C@@H](O)[C@@H](O[C@@H]2[C@H](O)[C@H](O[C@H]3OC(CN)=CC[C@H]3N)[C@@H](N)C[C@H]2N)OCC1(C)O (some centres undefined),inactive
2,COc1ccnc2c1c(=O)n(Cc1cccc(F)c1)c(=O)n2C,inactive
3,Cc1cc(C)n2c(NCc3ccccc3)c(CC(C)C)nc2n1,23.1 µM (active)
4,O=C(Nc1ccccc1Cl)Nn1cnnc1,inactive
5,Cc1ccc2nc(N3C(=O)C(O)=C(C(=O)c4ccco4)C3c3cccc(O)c3)sc2c1 (centres undefined),inactive
6,COc1ccc(/C=N/Nc2nc(-c3ccc(C)cc3)c(C#N)c(=O)[nH]2)cc1,inactive
7,COc1ccc(NC(=O)C2CCC(CNC(=O)[C@@H]3Cc4ccccc4CN3)CC2)cc1 (some centres undefined),inactive
8,COc1ccc([N+](=O)[O-])cc1N(CC(O)CN(CC(C)C)CC(C)C)S(=O)(=O)c1ccc(C)cc1 (centres undefined),23.1 µM (active)
9,O=C1NC(O)CCN1C1CC(O)C(CO)O1 (centres undefined),inactive
10,O=C(COC(=O)/C=C/c1ccc(Cl)cc1)NC1CCS(=O)(=O)C1 (centres undefined),18.4 µM (active)
11,CCCCCC(=O)Nc1ccc(C(=O)N/N=C/c2ccc([N+](=O)[O-])cc2)cc1,inactive
12,COc1ccc(S(=O)(=O)N(C)CC(=O)N2CCCC2)cc1,inactive
13,COc1ccc(NC(=O)CN2C(=O)C(c3ccccc3)=NC23CCCCCC3)cc1OC,18.4 µM (active)
14,O=C(Nc1ccc2c(c1)OCCO2)C1c2ccccc2OCC(=O)N1Cc1ccccn1 (centres undefined),inactive
15,Cc1cccc(C)c1NC(=O)CSc1nc2c([nH]1)c(=O)n(C)c(=O)n2C,inactive
16,O=C(c1ccco1)N1CCN(C(=O)c2cc(-c3ccccc3F)no2)CC1,inactive
17,CCCCCn1c(=O)[nH]c2cc(C(=O)NCCCN3CCCCC3C)ccc2c1=O (centres undefined),inactive
18,CCOC(=O)c1c(C)[nH]c(C(=O)NCCN2CCOCC2)c1C,inactive
19,Cc1ccc(S(=O)(=O)N(C)CC(=O)OCC(=O)Nc2ccccc2)cc1,inactive
20,COC(=O)c1c(NC(=O)c2c(Cl)cnn2C)sc(C)c1C,inactive
21,O=C(CSc1ncccn1)NCCc1ccccc1,inactive
22,COc1ccc(C(=O)NCCCN2CCOCC2)cc1Br,inactive

row,SMILES,Potency
1,COc1cc2sc(C)nc2cc1C,inactive
2,CC1CCN(C(=O)c2ccc3c(=O)n4c(nc3c2)CCCCC4)CC1,inactive
3,O=C(O)c1cccc(N2C(=O)Nc3ccccc3N2O)c1,inactive
4,COc1ccc(CNC(=O)C2CCN(C(=O)c3ccco3)CC2)cc1,inactive
5,Cc1ccc(NC(=O)CCOc2ccccc2)cc1S(=O)(=O)Nc1ccccc1Cl,inactive
6,Cc1cccc(NC(=O)CCN2CC(C)CC(C)C2)c1 (centres undefined),inactive
7,COc1cc(NC(=O)C2CC(c3ccccc3O)=NO2)c(OC)cc1Cl (centres undefined),inactive
8,COc1ccccc1C(=O)NN1C(=O)C2C3C=CC(O3)C2C1=O (centres undefined),inactive
9,Cc1cc(NC(=O)CN2CCC(O)(c3cccc(F)c3)CC2)no1,inactive
10,O=C(CN1C(=O)COc2ccc(Cl)cc21)N1CCOCC1,inactive
11,O=C(NCc1cccc(C(F)(F)F)c1)c1cccc(S(=O)(=O)N2CCN(Cc3ccccc3)CC2)c1,18.4 µM (active)
12,CCCC(=O)OCC(=O)Nc1cc(Cl)ccc1[N+](=O)[O-],inactive
13,CCOc1ccc(C(=O)NC2CCN(S(=O)(=O)CC)CC2)cc1,inactive
14,O=C(O)C1CCN1C1CCCCC1 (centres undefined),inactive
15,Cc1ccc(-c2cn3c(n2)sc2cc(C(=O)NCc4cccs4)ccc23)c(C)c1,18.4 µM (active)
16,Cc1ccc(S(=O)(=O)c2cn(Cc3ccccc3)c3cc(N4CCCC4)c(F)cc3c2=O)c(C)c1,9.2 µM (active)
17,CCn1c(CSc2nncn2-c2ccc(OC)cc2)nc2cc(S(=O)(=O)N(C)C)ccc21,inactive
18,COc1ccccc1NS(=O)(=O)c1ccc(C)c(C(=O)NNC(=O)c2csc(N3CCOCC3)n2)c1,inactive
19,Cc1ccc(S(=O)(=O)/N=C(/Nc2ccccn2)c2ccc(Cl)cc2)cc1,inactive
20,Cc1ccc(NC(=O)NCC(c2cccnc2)N2CCOCC2)cc1 (centres undefined),inactive
21,CSCCC(NS(=O)(=O)c1ccc2c(c1)oc(=O)n2C)C(=O)NCc1ccccc1 (centres undefined),inactive
